“And” between values parts separate entries of the source, which are not always exact repeats. Equal values may be shown once. Records with an inconclusive call do not appear. The source holds several records for some structures; these can differ, active in one and inactive in another. The source made the active and inactive calls. Unless noted, calls follow the shape of the dose curve; as a rule, active = well fitted curve in the direction sought with a large enough effect in the repeat runs; inconclusive = weak or mixed curves; inactive = no such curve, though single readings can be large; an effect the other way counts as inactive or inconclusive.
What was measured:
[1] = qHTS assay to identify small molecule antagonists of the glucocorticoid receptor (GR) signaling pathway - cell viability counter screen (AID 720693); also: nearly all actives have a fitted effect of over 55% in size
[2] = qHTS assay for identifying genotoxic compounds that show differential cytotoxicity against isogenic chicken DT40 cell lines with known DNA damage response pathways - wild type cell line (AID 743012); also: nearly all actives have a fitted effect of over 60% in size; also: potency is read from the fitted curve at half-maximal effect
Method in brief: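 Cells (DT40 wild type, 300/well) are treated with DMSO-dissolved compounds after a ~0.5 h pre-incubation and kept 40 h at 37 C/5% CO2. Viability is then measured by CellTiter-Glo luminescence following 30 min at room temperature.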

[3] = qHTS assay for identifying genotoxic compounds that show differential cytotoxicity against isogenic chicken DT40 cell lines with known DNA damage response pathways - Rev3 mutant cell line (AID 743014); also: nearly all actives have a fitted effect of over 55% in size; also: potency is read from the fitted curve at half-maximal effect
[4] = qHTS assay for identifying genotoxic compounds that show differential cytotoxicity against isogenic chicken DT40 cell lines with known DNA damage response pathways - Rad54/Ku70 mutant cell line (AID 743015); also: nearly all actives have a fitted effect of over 60% in size; also: potency is read from the fitted curve at half-maximal effect
[5] = qHTS assay to identify small molecule antagonists of the androgen receptor (AR) signaling pathway - cell viability counter screen (AID 743033; also: nearly all actives have a fitted effect of over 45% in size)
[6] = qHTS assay to identify small molecule antagonists of the androgen receptor (AR) signaling pathway using the MDA cell line - cell viability counter screen (AID 743041; also: nearly all actives have a fitted effect of over 45% in size)
Method in brief: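 MDA-kb2 AR-luc cells (MMTV-luciferase, AR/GR responsive) treated with compounds plus R1881 agonist for 16 h at 37C. CellTiter-Fluor added at 15.5 h; fluorescence read after 30 min in the same wells.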

[7] = qHTS assay to identify small molecule antagonists of the thyroid receptor (TR) signaling pathway - cell viability counter screen (AID 743064); also: nearly all actives have a fitted effect of over 50% in size
Method in brief: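 Same-well viability check: GH3.TRE-Luc cells stimulated with 1 nM T3 alongside test compound for 23.5 h, followed by CellTiter-Fluor fluorescence.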

[8] = qHTS assay to identify small molecule antagonists of the thyroid receptor (TR) signaling pathway (AID 743065); also: series mostly up to about 70 µM; nearly all actives have a fitted effect of over 55% in size
Method in brief: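 GH3.TRE-Luc rat pituitary cells (two TREs driving luciferase) were dosed with compound, then stimulated with 1 nM T3 (final) for 23.5 h at 37 C. ONE-Glo luminescence was the read-out, with CellTiter-Fluor fluorescence as the cytotoxicity counter-screen.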

[9] = tested on: thyroid hormone receptor (rat, GH3 cells); assay: qHTS assay to identify small molecule agonists of the thyroid receptor (TR) signaling pathway (AID 743066; calls by dose curve)
[10] = target: Estrogen receptor (Homo sapiens) (UniProt P03372); assay: qHTS assay to identify small molecule antagonists of the estrogen receptor alpha (ER-alpha) signaling pathway (AID 743069; active = well fitted curve in the direction sought with a large enough effect in the signal ratio in the repeat runs, not every such curve was filed as active; the % refers to the signal ratio)
Sequence of Estrogen receptor (Homo sapiens) (P03372 whole entry, looked up): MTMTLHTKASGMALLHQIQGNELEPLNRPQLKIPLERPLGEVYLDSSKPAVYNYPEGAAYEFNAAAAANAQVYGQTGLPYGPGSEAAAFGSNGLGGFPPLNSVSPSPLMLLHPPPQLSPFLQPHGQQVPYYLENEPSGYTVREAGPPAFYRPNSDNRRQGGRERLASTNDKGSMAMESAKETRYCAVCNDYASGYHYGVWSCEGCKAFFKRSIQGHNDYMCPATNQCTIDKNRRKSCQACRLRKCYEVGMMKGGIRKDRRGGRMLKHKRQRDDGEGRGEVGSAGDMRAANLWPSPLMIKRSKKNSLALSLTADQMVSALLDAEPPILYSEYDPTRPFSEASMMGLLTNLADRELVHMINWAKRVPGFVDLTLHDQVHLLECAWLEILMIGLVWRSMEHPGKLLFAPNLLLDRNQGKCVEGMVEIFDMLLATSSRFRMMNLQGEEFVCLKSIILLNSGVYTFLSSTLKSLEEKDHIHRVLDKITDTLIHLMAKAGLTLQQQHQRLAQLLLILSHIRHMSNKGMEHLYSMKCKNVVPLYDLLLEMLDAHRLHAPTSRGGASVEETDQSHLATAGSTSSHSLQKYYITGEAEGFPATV
Method in brief: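 HEK293 ER-alpha-UAS-bla GripTite cells, held overnight in 2% charcoal-stripped FBS, 5,000 cells/well, preincubated 4 h, then compound plus 17beta-estradiol for 18 h at 37C. Beta-lactamase read by LiveBLAzer B/G FRET substrate, 2 h at room temperature.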

[11] = qHTS assay to identify small molecule antagonists of the estrogen receptor alpha (ER-alpha) signaling pathway - cell viability counter screen (AID 743074; calls by dose curve;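 also: HEK293 cells carrying ER-alpha-UAS-bla reporter stimulated with 17beta-estradiol; nearly all actives have a fitted effect of over 45% in size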)
[12] = target: Estrogen receptor (Homo sapiens) (UniProt P03372); assay: qHTS assay to identify small molecule agonists of the estrogen receptor alpha (ER-alpha) signaling pathway (AID 743075; calls by dose curve)
[13] = target: Estrogen receptor (Homo sapiens) (UniProt P03372); assay: qHTS assay to identify small molecule agonists of the estrogen receptor alpha (ER-alpha) signaling pathway using the BG1 cell line (AID 743079); also: nearly all actives have a fitted effect of over 20% in size
[14] = qHTS assay to identify small molecule antagonists of the estrogen receptor alpha (ER-alpha) signaling pathway using the BG1 cell line (AID 743080; calls by dose curve;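 also: BG1 cells stimulated with 17beta-estradiol alongside compound; series mostly up to about 70 µM; nearly all actives have a fitted effect of over 25% in size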)
Method in brief: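 BG1-Luc-4E2 cells (endogenous full-length ER-alpha, 4xERE luciferase) hormone-starved 5 days in charcoal-stripped FBS, plated 4,000/well for 24 h, then compound plus 17beta-estradiol for 21.5 h at 37 C; ONE-Glo luminescence read.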

[15] = qHTS assay to identify small molecule antagonists of the estrogen receptor alpha (ER-alpha) signaling pathway using the BG1 cell line - cell viability counter screen (AID 743081);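 also: compound given together with 17beta-estradiol as the ER stimulus; series mostly up to about 70 µM; nearly all actives have a fitted effect of over 45% in size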
[16] = target: Aromatase (Homo sapiens) (UniProt P11511); assay: qHTS assay to identify aromatase inhibitors (AID 743083); also: series mostly up to about 70 µM; nearly all actives have a fitted effect of over 55% in size
Sequence of Aromatase (Homo sapiens) (P11511 whole entry, looked up): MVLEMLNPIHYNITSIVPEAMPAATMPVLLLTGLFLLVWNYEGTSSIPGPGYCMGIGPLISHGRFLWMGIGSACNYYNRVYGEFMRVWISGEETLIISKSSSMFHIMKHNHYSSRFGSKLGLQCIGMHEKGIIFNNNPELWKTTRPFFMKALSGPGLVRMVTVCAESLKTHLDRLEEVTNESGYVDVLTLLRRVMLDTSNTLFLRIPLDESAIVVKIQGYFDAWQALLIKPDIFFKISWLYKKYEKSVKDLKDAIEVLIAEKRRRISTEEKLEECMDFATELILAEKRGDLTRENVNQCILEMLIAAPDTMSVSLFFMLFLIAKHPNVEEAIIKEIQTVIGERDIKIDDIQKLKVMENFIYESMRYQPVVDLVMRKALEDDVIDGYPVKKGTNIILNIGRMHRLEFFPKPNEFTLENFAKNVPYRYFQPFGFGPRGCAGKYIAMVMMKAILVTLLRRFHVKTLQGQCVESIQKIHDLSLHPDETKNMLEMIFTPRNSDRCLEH

[17] = target: Androgen receptor (Homo sapiens) (UniProt P10275); assay: qHTS assay to identify small molecule antagonists of the androgen receptor (AR) signaling pathway (AID 743035; active = well fitted inhibition curve with a large enough effect in the signal ratio in the repeat runs, not every such curve was filed as active; the % refers to the signal ratio)
Sequence of Androgen receptor (Homo sapiens) (P10275 whole entry, looked up): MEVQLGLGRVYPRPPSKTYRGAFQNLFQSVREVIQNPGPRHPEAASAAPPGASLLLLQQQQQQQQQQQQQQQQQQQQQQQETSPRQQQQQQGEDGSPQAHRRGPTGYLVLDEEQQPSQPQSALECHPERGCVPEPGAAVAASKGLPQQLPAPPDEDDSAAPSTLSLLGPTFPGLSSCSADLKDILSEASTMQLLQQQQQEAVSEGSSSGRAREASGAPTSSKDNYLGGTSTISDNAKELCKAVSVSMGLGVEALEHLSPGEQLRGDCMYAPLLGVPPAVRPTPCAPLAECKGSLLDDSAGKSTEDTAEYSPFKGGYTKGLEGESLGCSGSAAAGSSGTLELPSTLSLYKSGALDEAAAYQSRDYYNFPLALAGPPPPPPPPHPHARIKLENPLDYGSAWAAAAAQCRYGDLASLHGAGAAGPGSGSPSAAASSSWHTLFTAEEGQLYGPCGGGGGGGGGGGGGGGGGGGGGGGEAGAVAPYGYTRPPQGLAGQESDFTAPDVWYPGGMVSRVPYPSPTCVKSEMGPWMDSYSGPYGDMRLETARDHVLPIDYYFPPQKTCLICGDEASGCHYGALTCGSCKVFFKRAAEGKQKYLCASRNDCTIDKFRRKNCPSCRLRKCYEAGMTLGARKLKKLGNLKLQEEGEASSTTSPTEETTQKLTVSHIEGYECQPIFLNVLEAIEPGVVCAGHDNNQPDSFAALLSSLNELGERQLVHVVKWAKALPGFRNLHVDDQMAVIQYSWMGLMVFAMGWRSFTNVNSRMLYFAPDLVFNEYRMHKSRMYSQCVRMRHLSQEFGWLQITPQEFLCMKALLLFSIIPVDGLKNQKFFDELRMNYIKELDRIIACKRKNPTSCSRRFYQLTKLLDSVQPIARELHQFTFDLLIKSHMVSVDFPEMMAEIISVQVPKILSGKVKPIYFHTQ
Method in brief: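 Antagonism is scored as loss of R1881-driven beta-lactamase reporter expression in HEK293 cells carrying the reporter under a UAS element, after 16 h co-treatment at 37C and a 2 h room-temperature FRET substrate read.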

[18] = target: Androgen receptor (Homo sapiens) (UniProt P10275); assay: qHTS assay to identify small molecule agonists of the androgen receptor (AR) signaling pathway (AID 743036; active = well fitted activation curve with a large enough effect in the signal ratio in the repeat runs, with a control signal flat, not every such curve was filed as active; the % refers to the signal ratio)
Method in brief: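 Agonist activity was scored by beta-lactamase reporter fluorescence in stably transfected HEK293 cells exposed to compounds for 16 h at 37C and 5% CO2. Substrate loading took 2 h at room temperature.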

[19] = target: Androgen receptor (Homo sapiens) (UniProt P10275); assay: qHTS assay to identify small molecule agonists of the androgen receptor (AR) signaling pathway using the MDA cell line (AID 743040; also: nearly all actives have a fitted effect of over 20% in size)
Method in brief: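 MDA-kb2 breast carcinoma cells carrying MMTV-luciferase (responsive to AR and GR), plated 5 h then treated 16 h with compounds at 37C, 0% CO2. Read-out was ONE-Glo luminescence after 30 min at room temperature.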

[20] = target: Androgen receptor (Homo sapiens) (UniProt P10275); assay: qHTS assay to identify small molecule antagonists of the androgen receptor (AR) signaling pathway using the MDA cell line (AID 743042; also: nearly all actives have a fitted effect of over 55% in size)
Method in brief: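 MDA-kb2 breast carcinoma cells carrying MMTV-luciferase (AR/GR responsive) were co-treated with compounds and the agonist R1881 for 16 h at 37C. Inhibition read as ONE-Glo luminescence; CellTiter-Fluor fluorescence measured in parallel for cytotoxicity.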

Measured: Potency

C=C(C)C(=O)OCCCCCC
inactive: [1] | [2] | [3] | [4] | [5] | [6] | [7] | [8] | [9] | [10] | [11] | [12] | [13] | [14] | [15] | [16]

C=CC(=O)OCCCCCCCC(C)C
inactive: [1] | [5] | [17] | [18] | [19] | [6] | [20] | [7] | [8] | [9] | [10] | [11] | [12] | [13] | [14] | [15] | [16]
inactive and 48.5 µM (active): [2]
inactive and 54.4 µM (active): [3]
inactive and 27.3 µM (active): [4]

CCCCC(CC)C(=O)OCCOCCOCCOC(=O)C(CC)CCCC (stereo not given)
inactive: [1] | [4] | [5] | [17] | [18] | [19] | [6] | [20] | [8] | [9] | [10] | [11] | [12] | [13] | [14] | [15] | [16]
active: [2] 21.7 µM
inactive and 19.3 µM (active): [3]

Nc1nc2ncc(CNc3ccc(C(=O)N[C@@H](CCC(=O)O)C(=O)O)cc3)nc2c(=O)[nH]1
inactive: [1] | [2] | [3] | [4] | [5] | [17] | [18] | [19] | [6] | [20] | [11] | [15] | [16]

CCCCCCCCC
inactive: [1] | [2] | [3] | [4] | [5] | [6] | [7] | [8] | [9] | [10] | [11] | [12] | [13] | [14] | [15] | [16]

C=C1C2CCC(C2)C1(C)C (stereo not given)
inactive: [1] | [2] | [3] | [4] | [5] | [6] | [7] | [8] | [9] | [10] | [11] | [12] | [13] | [14] | [15] | [16]

Cc1cc(=O)[nH]c(C(C)C)n1
inactive: [1] | [2] | [3] | [4] | [5] | [17] | [18] | [19] | [6] | [20] | [7] | [8] | [9] | [10] | [11] | [12] | [13] | [14] | [15] | [16]
